From the supplement of paper PMC12350171
Counter-ions that a name gives are not always drawn. Unmarked numbers belong to inactive results.

How the values were obtained:
Settings in all cases: 20 µM
[1] = test system: Salmonella enterica typhimurium; test: growth AUC normalised to DMSO control (fraction of control); higher = less growth inhibition, active = hit call of the paper
How it was run: (§1)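 Hemin and NAD were added to the medium for Haemophilus parainfluenzae. All pathogens, after two anaerobic passages, were inoculated at a starting OD578 of 0.01 into pre-reduced mGAM plates with 20 μM compound and 1% DMSO under breathable seals, and OD578 was read hourly for 24 h in three biological replicates. AUC of each growth curve was obtained with the trapezoidal rule up to the exponential-to-stationary transition and normalised to DMSO controls from the same plate.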

[2] = test system: Shigella flexneri; test: as above
How it was run: as §1

[3] = test system: Vibrio cholerae; test: as above
How it was run: as §1

[4] = test system: Yersinia pseudotuberculosis; test: as above
How it was run: as §1

[5] = test system: P. vulgatus RND KO; test: growth AUC normalised to DMSO control (median) (fraction of control); higher = less growth inhibition, active = hit call of the paper
How it was run: (§2)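 For normalised area under the curve, growth curves were truncated at entry into stationary phase, integrated by the trapezoidal rule and divided against vehicle wells on the same plate. The curves came from strains passaged twice overnight without oxygen and then grown in mGAM in 96-well plates at a starting OD578 of 0.01. Each well held an approved-drug library compound at 20 μM with 1% DMSO, and OD578 was read hourly for 24 h in an anaerobic incubator. Values are medians of three biological replicates.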

[6] = test system: P. vulgatus WT; test: as above
How it was run: as §2

[7] = test system: S. enterica typhimurium WT; test: as above
How it was run: as §2

[8] = test system: S. enterica typhimurium tolC KO; test: as above
How it was run: as §2
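Throughout, for growth AUC normalised to DMSO control (median): active when median AUC fell below 0.1.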

SMILES	growth AUC normalised to DMSO control [1]	growth AUC normalised to DMSO control [2]	growth AUC normalised to DMSO control [3]	growth AUC normalised to DMSO control [4]	growth AUC normalised to DMSO control [5]	growth AUC normalised to DMSO control [6]	growth AUC normalised to DMSO control [7]	growth AUC normalised to DMSO control [8]
CCn1cc(C(=O)O)c(=O)c2cc(F)c(N3CCNCC3)cc21 [Norfloxacin]	0.00731 (active)	0.0176 (active)	0.0427 (active)	0.0323 (active)	0.922	0.865	0.00734 (active)	0.0069 (active)
N[C@@H]1CONC1=O [D-cycloserine]	1.03	1.01	1.02	1.01	0.972	0.962	0.994	1
Cc1cn([C@H]2C=C[C@@H](CO)O2)c(=O)[nH]c1=O [Stavudine]	1.01	1.03	1.03	0.992	1	1.05	1.03	1.02
COc1ccc(CC(C)NCC(O)c2ccc(O)c(NC=O)c2)cc1 (stereo not given) [Formoterol fumarate]	1.01	1.07	0.995	1.05	1.01	1.02	1.01	0.998
CNCCCC12CCC(c3ccccc31)c1ccccc12 [Maprotiline hydrochloride]	1	0.999	0.942	1.01	0.947	0.985	0.997	0.982
CC(C)(C)C(=O)OCOC(=O)[C@@H]1N2C(=O)[C@@H](/N=C/N3CCCCCC3)[C@H]2SC1(C)C [Pivmecillinam hydrochloride]	0.0179 (active)	0.0752 (active)	0.956	0.0551 (active)	1.01	1.03	0.158	0.145
OCCOCCN1CCN(C2=Nc3ccccc3Sc3ccccc32)CC1 [Quetiapine hemifumarate]	0.999	0.978	0.991	0.981	0.946	0.91	1.01	0.977
COC(=O)C1=C(C)NC(C)=C(C(=O)OCC(C)C)C1c1ccccc1[N+](=O)[O-] (stereo not given) [Nisoldipine]	1.01	1	1.01	0.991	0.945	0.981	1.01	0.95
CCN1CCCC1CNC(=O)c1cc(S(N)(=O)=O)ccc1OC (stereo not given) [Sulpiride]	0.99	1	1.01	1.02	0.992	1.01	1	0.999
Cc1ccc(-c2ncc(Cl)cc2-c2ccc(S(C)(=O)=O)cc2)cn1 [Etoricoxib]	1.01	1.03	1.03	0.989	1.01	1.03	0.972	0.978
CC(C[N+](C)(C)C)OC(N)=O (stereo not given) [Bethanechol chloride]	1	1.01	1.02	0.986	0.982	0.997	1	0.993
CN(C)CCN(Cc1ccc(Cl)cc1)c1ccccn1 [Chloropyramine hydrochloride]	0.97	1.03	0.977	1.02	1.07	1.05	0.988	0.953
O=C(O)c1cn(C2CC2)c2cc(N3CCNCC3)c(F)cc2c1=O [Ciprofloxacin hydrochloride monohydrate]	0.00833 (active)	0.0218 (active)	0.0273 (active)	0.0762 (active)	0.0296 (active)	0.679	0.00642 (active)	0.00798 (active)
Cc1c(OCC(F)(F)F)ccnc1C[S+]([O-])c1nc2ccccc2[nH]1 (stereo not given) [Lansoprazole]	1	1	0.941	0.994	0.984	0.973	1	0.852
Cc1cccc(C)c1NC(=O)CN1CCN(CCCC(c2ccc(F)cc2)c2ccc(F)cc2)CC1 [Lidoflazine]	1.01	1.02	1.01	1.02	1.04	1.04	1.01	0.938
CCSc1ccc2c(c1)N(CCCN1CCN(C)CC1)c1ccccc1S2 [Thiethylperazine maleate]	1	1.02	0.983	0.99	1	1	0.996	0.91
O=C(OCCOCCO)c1ccccc1Nc1cccc(C(F)(F)F)c1 [Etofenamate]	1.01	0.979	0.977	0.991	0.832	0.909	1	0.858
CC[C@H](c1ccc(O)cc1)[C@@H](CC)c1ccc(O)cc1 [Hexestrol]	0.998	1	0.932	0.999	0.766	0.825	0.989	0.889
COC1=C(OC)C(=O)C(CCCCCCCCCCO)=C(C)C1=O [Idebenone]	1.02	1.01	0.989	1.02	0.913	0.95	1.01	0.972
CC(=O)OCC(=O)[C@@]12OC3(CCCC3)O[C@@H]1C[C@H]1[C@@H]3CCC4=CC(=O)C=C[C@]4(C)[C@@]3(F)[C@@H](O)C[C@@]12C [Amcinonide]	1.01	1.02	1.04	1.04	0.993	0.991	1.01	0.988
CC(C(O)c1ccc(O)cc1)N1CCC(Cc2ccccc2)CC1 (stereo not given) [Ifenprodil tartrate]	1	1.05	1.03	1	1.03	1.02	1.01	1
CC(CCc1ccc(O)cc1)NCCc1ccc(O)c(O)c1 (stereo not given) [Dobutamine hydrochloride]	0.988	0.976	0.99	1	0.993	0.999	1.01	0.998
O=C(O)c1ccccc1Nc1cccc(C(F)(F)F)c1 [Flufenamic acid]	0.992	0.963	0.906	0.981	0.833	0.849	1.01	0.968
C#C[C@]1(O)CC[C@H]2[C@@H]3CCC4=Cc5oncc5C[C@]4(C)[C@H]3CC[C@@]21C [Danazol]	0.994	0.971	0.991	0.954	0.982	0.992	1	0.983
Cc1cc(-c2ccccc2)nnc1NCCN1CCOCC1 [Minaprine dihydrochloride]	0.997	1.01	1.02	1	1	0.998	1	0.998
CO[C@H]1/C=C/O[C@@]2(C)Oc3c(C)c(O)c4c(O)c(c5c(nc6cc(C)ccn65)c4c3C2=O)NC(=O)/C(C)=C\C=C\[C@H](C)[C@H](O)[C@@H](C)[C@@H](O)[C@@H](C)[C@H](OC(C)=O)[C@@H]1C [Rifaximin]	0.477 (active)	0.56 (active)	1.1	0.0303 (active)	0.0137 (active)	0.00787 (active)	0.217	0.0409 (active)
c1ccc(CN(CC2=NCCN2)c2ccccc2)cc1 [Antazoline hydrochloride]	0.999	1.01	1.01	1	1.03	1.05	0.996	1
C[C@H](CCC(=O)O)[C@H]1CC[C@H]2[C@@H]3[C@@H](O)C[C@@H]4C[C@H](O)CC[C@]4(C)[C@H]3CC[C@]12C [Urosiol]	0.971	1.02	1.04	1.01	1.02	1.02	1	1.01
COc1ccccc1Oc1c(NS(=O)(=O)c2ccc(C(C)(C)C)cc2)nc(-c2ncccn2)nc1OCCO [Bosentan]	1.02	1.03	1.01	1.01	1	1.01	1.01	0.985
CC12CC3CC(C)(C1)CC(N)(C3)C2 [Memantine hydrochloride]	0.997	0.99	1.01	0.985	1.01	1.02	1.01	1
